In PubChem BioAssay AID588342 (National Center for Advancing Translational Sciences (NCATS), 2011) one finds Potency data, which are given here for 50 compounds.

Hit rate of the full screen: of about 360,000 compounds, about 25,000 (6.9%) were called active. A call without a number means that no potency is given here. About 9% were inconclusive and are not listed. This is one part of a sample in which actives are shown more often than they occur. The call rests on the fitted dose curve; in most records, active means well fitted inhibition curve with a large enough effect; inconclusive means small, poorly fitted or top-dose-only effect; inactive means flat fitted curve, though single readings scatter.

In the experiment the target is Luciferin 4-monooxygenase (Photinus pyralis) (UniProt P08659). Description: qHTS profiling assay for firefly luciferase inhibitor/activator using purifed enzyme and Km concentrations of substrates (counterscreen for miR-21 project). Further: nearly all actives have a fitted effect of over 55% in size. To be noted: purified FLuc, luminescence inhibition; series mostly up to 57.5 µM. The text has this: MLPCN Grant: 1 R21 NS059478-01 (miR-21 grant) Assay Provider: NCGC NCGC Assay Overview: Firefly (Photinus pyralis) luciferase is one of the most commonly used transcriptional reporters for a number of reasons. It is considered one of the more dynamically responsive reporters -that is, responsive to changes in reporter transcription - as it requires no post-translational modifications and is enzymatically active directly after protein synthesis (Wood, 1998). Additionally, the half-life of the luciferase protein is short relative to other reporter-gene products (Wood, 1995). Whereas reporters with long half-lives potentially allow for increased signal due to accumulation of reporter-gene product, once accumulated in the cell, dynamic changes in reporter-gene expression may be difficult to detect(Fan and Wood, 2007; Almond et al., 2004). It has been shown that wild-type P. pyralis luciferase has a half-life of approximately […] hours in mammalian cells (Thompson et al., 1991). Firefly luciferase reporter-gene assays are also generally considered one of the most sensitive assay types (Wood, 1995; Wood, 1998). Although light produced in a bioluminescence reaction is of lower intensity than that produced during fluorescence emission, this is offset by little to no background light inherent to luminescent assays. Thus the luciferase reporter can be expressed at much lower levels than fluorescent proteins while still providing robust signal. # However, it was initially observed, in 1991, by Thompson et al., that compounds that resemble the substrates of firefly luciferase (FLuc) can act as competitive inhibitors of the enzyme, and that these compounds, upon interaction with luciferase in the cell, can actually stabilize the protein and increase its half-life. Accumulated intracellular FLuc protein can be measured as an increase in luminescence signal, upon addition of detection reagents (which contain high concentrations of FLuc substrates) commonly used in high-throughput screening. In cell-based reporter gene assays that use FLuc as the reporter gene to quantitate the potential influence of a given compound against the target biology, this apparent increase in luminescence can mistakenly be interpreted as identification of a compound that is active against the target of interest. This is the case for the miR-21 FLuc reporter gene assay used to identify inhibitors of the miR-21 pathway (PubChem AID 2289) - compounds of interest will inhibit miR-21 biogenesis/expression or activity, and are identified by causing an increase in luminescence, due to increased FLuc translation. However, FLuc inhibitory compounds that stabilize the FLuc protein will give an identical read-out, making it difficult to distinguish compounds that are active against the target from those active against FLuc. Previous profiling work to determine the prevalence of compounds that affect FLuc enzymatic activity (PubChem AID 411) identified that ~3% of the MLSMR library (then at ~72K) inhibited FLuc. […] Since the MLSMR had grown to ~350K compounds, and since it was expected that a significant percentage of compounds found active in the miR-21 FLuc assay would be FLuc inhibitors, the library was screened for activity against FLuc using a biochemical assay of purified FLuc and KM concentrations of FLuc substrates (D-luciferin and ATP).
Chain of Luciferin 4-monooxygenase (Photinus pyralis) (P08659 whole entry, looked up): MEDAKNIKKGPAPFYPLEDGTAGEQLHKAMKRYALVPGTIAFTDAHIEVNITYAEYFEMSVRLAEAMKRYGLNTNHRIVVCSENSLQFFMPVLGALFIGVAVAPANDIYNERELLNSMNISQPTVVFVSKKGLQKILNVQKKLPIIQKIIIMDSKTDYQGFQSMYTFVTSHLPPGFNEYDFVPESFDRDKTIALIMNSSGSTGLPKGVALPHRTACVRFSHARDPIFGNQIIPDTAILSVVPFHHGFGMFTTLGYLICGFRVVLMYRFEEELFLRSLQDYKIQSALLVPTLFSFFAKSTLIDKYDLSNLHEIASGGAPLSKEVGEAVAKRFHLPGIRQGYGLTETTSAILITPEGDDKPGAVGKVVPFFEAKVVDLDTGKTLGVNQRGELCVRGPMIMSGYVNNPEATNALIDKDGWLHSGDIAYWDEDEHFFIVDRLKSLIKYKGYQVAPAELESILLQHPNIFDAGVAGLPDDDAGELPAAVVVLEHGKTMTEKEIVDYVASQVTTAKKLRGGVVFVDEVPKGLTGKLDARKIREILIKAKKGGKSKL
NCGC Assay Protocol Summary: Reagents: 50mM Tris acetate, pH 7.5; 10mM Mg acetate; 10uM D-luciferin (Sigma #L9504); 10uM ATP; 0.01% Tween-20; 0.05% BSA; 10nM P. pyralis luciferase (Sigma #L9506) Control compounds used were two known firefly luciferase inhibitors (compounds (2) and (5) in Auld et al., 2010), and DMSO. […]
A general note: In qHTS, concentration-response curves come from the screen itself.
As for `CCC(=O)N1CCc2cc(Br)cc(S(=O)(=O)NCc3ccc(Cl)cc3)c21`, the Potency result is “inactive”. With `Cc1cc(OCC(=O)NCC2(N(C)C)CCCCC2)cc(C)c1Cl`, the Potency result is “inactive”.

Turning to `OC(c1nc2ccc(F)cc2[nH]1)C(O)c1nc2ccc(F)cc2[nH]1` (stereo not given), the Potency entry is “inactive”. Regarding `COc1ccc(C(=O)CCC(=O)Nc2ccc(Cl)cc2)cc1`, the Potency entry was “inactive”. For the compound `COC(=O)c1c(NC(=O)c2cc(=O)c3c(C)cc(C)cc3o2)sc2c1CCCC2`, the Potency entry was “inactive”. The entry for `CC(C)n1c(=O)[nH]c2cc(C(=O)Nc3ccccc3)ccc21` is “inactive”. With `O=C(N/N=C/c1ccc2c(c1)OCO2)C(=O)N1CCCC1`, the Potency is 15.1 µM (active).

Take `Cc1cccc(-c2nc(Nc3ccc(O)cc3)c3ccccc3n2)c1`: the Potency was 19 µM (active). For the compound `CCOC(=O)CSc1nnc(-c2ccc([N+](=O)[O-])cc2)o1`, the Potency result is “inactive”. Turning to `NC(=O)c1ccc(NC(=O)COC(=O)c2ccc([N+](=O)[O-])cc2)cc1`, the Potency result was “inactive”. For `FC(F)(F)c1ccnc(Oc2ccc(C3=NCCS3)cc2)c1` the value was 3.38 µM (active); for `CCOc1cc(C(=O)Nc2nnc3n2CCS3)cc(OCC)c1OCC`, “inactive”; for `Cc1cc(Cl)ccc1OCCCC(=O)NCc1ccncc1`, “inactive”.

Regarding `Cc1cccc(OCCC(=O)OCc2csc(CC(=O)Nc3ccccc3C)n2)c1`, the Potency entry is “inactive”. Take `O=C(CSCc1cnn(-c2ccccc2)c1-n1cccc1)NCc1ccccc1Br`: the Potency entry is “inactive”. On to `CCOC(=O)c1nc(Nc2ccc(C(=O)OC)cc2)c2ccccc2n1`, for which the Potency result is “inactive”.

For the compound `O=C(N/N=C/c1ccc([N+](=O)[O-])o1)c1cn(-c2ccccc2)nc1-c1ccc(F)cc1`, the Potency result was “inactive”.

Turning to `Cc1ccc(CNC(=O)CCc2c(C)nc3c(c(C)nn3-c3ccccc3)c2C)cc1`, the Potency result is “inactive”. Regarding `CN1CCN(C(CNC(=O)c2ccccc2F)c2ccc3c(c2)OCO3)CC1` (stereo not given), the Potency result was “inactive”. The entry for `CCc1ccc(S(=O)(=O)n2ccnc2)cc1` is “inactive”; for `CN(C)c1ccc(/C=N/NC(=O)C(O)c2ccc(Br)cc2)cc1` (stereo not given) it is “inactive”.

With `CCNC(=O)CC1C(=O)N(c2ccc(OC)cc2)C(=O)N1CCOC` (stereo not given), the Potency result is “inactive”. In the case of `COc1ccc(CNC(=O)CCc2c(C)nn(-c3ccc(N4CCCC4)nn3)c2C)cc1`, the Potency result is “inactive”. In the case of `CCOC(=O)c1cccc(NC(=O)Cn2cnc3nc4c(cc3c2=O)CCCC4)c1`, the Potency entry is “inactive”. `O=C(O)c1ccc(NC(=O)c2cn(-c3ccccc3)nc2-c2ccc(Cl)cc2)cc1`: the Potency is 6.75 µM (active). The entry for `Cc1ccc(-c2nnc(SCC(=O)N/N=C/c3cccs3)n2-c2ccc(C)cc2)cc1` is “inactive”. In the case of `COc1cccc(N2CCN(CC(=O)Nc3ccnn3C3CCCC3)CC2)c1`, the Potency result is “inactive”. Consider `COc1ccc(N2CCN(C(=O)c3c(C)oc4nc(C)nc(N5CCCC5)c34)CC2)cc1`, for which the Potency result was “inactive”. Regarding `CCOc1ccc(-c2cc3nc(C4CCN(C(=O)OC(C)(C)C)CC4)c(C(=O)Nc4cccc(CC)c4)cn3n2)cc1`, the Potency result was “inactive”. Take `CCCCN(CC)CCCNC(=O)c1nn(C)c2c1CSc1ccccc1-2`: the Potency result is “inactive”. With `CCS(=O)(=O)N1Cc2ccccc2CC1C(=O)Nc1nc2ccc(F)cc2s1` (stereo not given), the Potency is 15.1 µM (active). The entry for `COc1ccc(-n2c(C)nc3c(cnn3-c3ccc(F)cc3)c2=O)cc1` is “inactive”. In the case of `Cc1onc(-c2ccccc2)c1C(=O)Nc1ccccc1C#N`, the Potency result was “inactive”. The entry for `CCOC(=O)c1c(NC(=O)/C=C/c2ccc(OC)cc2)sc2c1CCC(C)C2` (stereo not given) is “inactive”; for `N#Cc1nc(-c2cccc3ccccc23)oc1N` it is “inactive”; for `Clc1ccc(CSc2nncn3c2cc2occc23)cc1` it is “inactive”.

Regarding `CCC(=O)c1ccc(OCC(=O)N(CC)CC2COc3ccccc3O2)cc1` (stereo not given), the Potency result was “inactive”. For `Cc1c(NC(=O)C(C)OC(=O)c2cc3c4ccccc4n(C)c3s2)c(=O)n(-c2ccccc2)n1C` (stereo not given) the value was “inactive”. Turning to `Cc1cccc(Cn2c(CN3CCC(C(=O)NCc4ccccc4Cl)CC3)cc3ccccc32)c1`, the Potency entry was “inactive”.

Turning to `Cc1ccc(NC(=S)NC2CCCC2)cc1`, the Potency was 10.7 µM (active).

Consider `CCCCS(=O)(=O)c1oc(-c2cccs2)nc1S(=O)(=O)c1ccccc1`, for which the Potency entry is “inactive”.

Take `COc1ccc(NC(=O)C(c2ccccc2)N2Cc3ccccc3C2=O)cc1` (stereo not given): the Potency entry is “inactive”.

Turning to `Cc1nnc(NC(=O)c2ccc3nccnc3c2)s1`, the Potency is 15.1 µM (active). As to `O=S(=O)(c1cccs1)N1CCN(CCOc2ccccc2)CC1`, the Potency entry was “inactive”. For the compound `CC(C)c1csc(CN2CCC(CO)(Cc3ccccc3)CC2)n1`, the Potency is 6.75 µM (active). Turning to `CCOc1cccc(/C=N/N2C(=O)CSC2=S)c1O`, the Potency was 21.3 µM (active). In the case of `Cc1cc(C(C)(C)C)n2nc(C)c(-c3ccccc3)c2n1`, the Potency entry is “inactive”. For `Cc1cc(SCc2c(F)cccc2Cl)nc(=O)[nH]1`, the Potency result was “inactive”. As to `O=C(Nc1ccc(-c2ccc3nncn3n2)cc1)C1CCCCC1`, the Potency is 26.9 µM (active). As to `O=C(CN1CCSc2ccccc21)N1CCN(c2ccccc2)CC1`, the Potency entry was “inactive”.
